Molecules are shown by their SMILES. Inconclusive results are not listed. Values without a mark were called inactive. Active and inactive are the calls of the source. The call rests on the fitted dose curve; in most records, active means well fitted inhibition curve with a large enough effect; inconclusive means small, poorly fitted or top-dose-only effect; inactive means flat fitted curve, though single readings scatter.
On the % scale 0 is the no-effect control and ±100 the full control effect; potency means the concentration at half of the fitted maximal effect.

The test system of the experiment is HaCat. Kind of experiment: Cytotoxic Profiling of Annotated Libraries Using Quantitative High-Throughput Screening (AID 1296008). Further: nearly all actives have a fitted effect of over 60% in size. As to conditions: Five cell lines viability, CellTiter-Glo ATP luminescence, 48-72 h; max response: active compounds read low. Summed up: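 Cytotoxicity was measured as CellTiter-Glo ATP luminescence, read after 10 min at room temperature. Compound treatment of the cells lasted 48 or 72 hr at 37 degrees Celsius in a qHTS format.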
Background: ATP-based viability assays read luminescence as a measure of living cells.
With `Cc1nc(NC(=O)N2CCCC2C(N)=O)sc1-c1ccnc(C(C)(C)C(F)(F)F)c1` (stereo not drawn), the Potency was 2310 nM (active). In the case of `COc1ccc(-c2ccc3c(N4CCOCC4C)nc(N4CCOCC4C)nc3n2)cc1CO` (stereo not drawn), the Potency is 2910 nM (active). As for `COc1cc2c(cc1NS(=O)(=O)c1ccc(Br)cc1C)n(C)c(=O)n2C`, the max response is 0.2%.

On to `CCn1c(-c2nonc2N)nc2c(C#CC(C)(C)O)ncc(OCC3CCCNC3)c21` (stereo not drawn), for which the result was inactive. On to `CCn1c(-c2nonc2N)nc2c(C#CCO)ncc(OCCCN)c21`, for which the result was inactive.

As to `C/C(=N\N=C(N)N)c1cc(NC(=O)CCCCCCCCC(=O)Nc2cc(/C(C)=N/N=C(N)N)cc(/C(C)=N/N=C(N)N)c2)cc(/C(C)=N/N=C(N)N)c1`, the call was inactive.

Consider `COc1cc2c(Nc3cc(F)c(Cl)c(Cl)c3)ncnc2cc1OCC1CCCN(C)CCC1`, for which the Potency was 82 nM (active). Consider `Cc1cc2c(c(=O)o1)C=C1CC[C@H]([C@H](C)Cn3cnc(=N)c4[nH]cnc43)C[C@@H]1O2`, for which the result was inactive. Same read-out and setting: the result for `c1cc(NCCc2c[nH]c3ccccc23)cc(Nc2ccncc2)c1` reads “inactive”. As to `C=C[C@@]1(C)C=C2C(=O)C(O)=C3[C@](C)(C(=O)O)CC[C@@H]4C[C@]34[C@]2(O)C(=O)C1`, the Potency was 10100 nM (active). Regarding `CC(=O)N1CCN(CCOc2ccc(C3CCN(C4=Nn5c(nnc5C(F)(F)F)CC4)CC3)cc2)CC1`, the max response was -1.46%.

Consider `CCc1ccccc1OC[C@@H](O)CN[C@H]1CCCc2ccccc21`, for which the call was inactive. Turning to `COC(=O)N1CC2(CC2)C[C@H](C(=O)NO)[C@H]1C(=O)N1CCN(c2ccccc2)CC1`, the Potency is 26300 nM (active).

Values taken from PubChem BioAssay (NCATS).
